High-throughput results: PubChem, National Center for Advancing Translational Sciences (NCATS)
Compounds with a hit are over-represented: about 12% of the library has one in this group of screens.
JMJD2A Tudor inh = JMJD2A Tudor domain (human) inhibition; AID 504339; actives 4.4% (n = 390,000); Potency, µM (titrated, usually from 114 µM), without a hit: top-dose activity change, negative = inhibition, actives largely listed as inhibitors; AlphaScreen JMJD2A-Tudor / H3K4me3 peptide binding; O75164; also: % is scaled to controls: 0 for no effect and ±100 for the full control effect; nearly all actives have a fitted effect of over 50% in size
Sfp inh = Sfp phosphopantetheinyl transferase inhibition; Q9F4F7; Biochemical Sfp PPTase activity, qHTS; Potency, µM, for the others: largest response in the series, negative = inhibition, most hits filed as inhibitors; actives 3.5% (n = 310,000); AID 1490;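 also: the enzyme is Sfp with the accession as filed and its product quenches rhodamine fluorescence; 0% = enzyme reaction without inhibitor and -100% = no enzyme wells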
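After 15 min at room temperature with compound, 15 nM Sfp received 5 uM rhodamine-CoA plus 12.5 uM BHQ-2-ybbR (50 mM Hepes pH 7.6, 10 mM MgCl2). Rate came from the fluorescence difference over 30 min, ex 525/em 598 nm.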
BAZ2B block = BAZ2B (human) inhibition. Q9UIF8. Potency, µM (titrated, usually from 114 µM), without a hit: at the top dose activity change, negative = inhibition, hits mostly inhibitors. AID 504333. AlphaScreen BAZ2B-H3K14Ac peptide displacement. actives 4.4% (n = 360,000); also: % is scaled to controls: 0 for no effect and ±100 for the full control effect; nearly all actives have a fitted effect of over 60% in size
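Complex of BAZ2B and biotin-H3K14Ac (50 nM apiece) forms over 30 min at RT, then faces library compounds up to 110 uM for another 30 min; AlphaScreen beads added, 20 min dark incubation, luminescence read.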
HP1b chromo inh = HP1-beta chromodomain-methylated histone interaction inhibition; AlphaScreen HP1-beta / biotin-H3K9me3 peptide binding; Potency, µM (titrated, usually from 114 µM), inactives show at the highest dose activity change, negative = inhibition, actives largely listed as inhibitors; actives 0.56% (n = 390,000); also: nearly all actives have a fitted effect of over 70% in size
Target sequence (P83916 whole entry, looked up): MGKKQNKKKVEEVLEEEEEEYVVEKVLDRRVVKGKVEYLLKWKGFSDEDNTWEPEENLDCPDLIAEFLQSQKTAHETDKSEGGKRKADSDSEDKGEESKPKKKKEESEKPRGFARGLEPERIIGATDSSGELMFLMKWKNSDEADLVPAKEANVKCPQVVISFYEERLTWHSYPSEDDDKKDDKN
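AlphaScreen: HP1-beta (50 nM) preformed 30 min with biotin-H3(1-18)K9me3 peptide (50 nM) in PBS pH 7.4, 0.01% Tween-20. Compound added for 30 min at RT, then streptavidin donor/nickel chelate acceptor beads (10 ug/mL) for 30 min.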
PLK1 PBD block = PLK1 (human) polo-box domain binding inhibition; Plk1 PBD binding of FITC phosphopeptide, fluorescence polarization; Potency, µM, without a hit: max response, negative = inhibition, usual class: inhibitors; actives 2.8% (n = 360,000); also: series mostly up to about 57 µM; % is scaled to controls: 0 for no effect and ±100 for the full control effect; nearly all actives have a fitted effect of over 65% in size
G9a block = G9a (human) methyltransferase inhibition | AID 504332 | G9a H3K9 monomethylation, AlphaScreen, 2 h | Potency, µM (top dose mostly 102 µM), for inactives: at the highest dose activity, negative = inhibition, actives largely listed as inhibitors | actives 8.8% (n = 350,000) | Q96KQ7; also: % is scaled to controls: 0 for no effect and ±100 for the full control effect; nearly all actives have a fitted effect of over 75% in size
Target sequence (Q96KQ7 913-1193 limits assumed): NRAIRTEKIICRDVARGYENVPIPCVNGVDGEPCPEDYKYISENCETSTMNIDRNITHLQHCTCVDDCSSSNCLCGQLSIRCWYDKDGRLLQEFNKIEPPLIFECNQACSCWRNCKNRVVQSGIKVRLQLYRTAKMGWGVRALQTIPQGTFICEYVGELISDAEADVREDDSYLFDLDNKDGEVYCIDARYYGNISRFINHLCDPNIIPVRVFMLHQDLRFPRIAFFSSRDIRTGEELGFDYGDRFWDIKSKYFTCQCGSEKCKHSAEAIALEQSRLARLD
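Signal arises when biotinylated H3K9 peptide, once monomethylated, bridges streptavidin donor and antibody-captured acceptor beads. Enzyme at 20 nM was preincubated 15 min with test compounds; peptide 500 nM and SAM 20 uM then reacted for 2 h.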
An asterisk follows results filed as active; ? = inconclusive; . = no result shown; [ ] = dose if it differs, or a comment. Calls follow the shape of the dose curve; as a rule, active = well fitted curve in the direction sought with a large enough effect; inconclusive = small, poorly fitted or top-dose-only effect, or another doubt; inactive = no such curve, though single readings can be large; an effect the other way counts as inactive or inconclusive. Potency is read from the fitted curve at half-maximal effect.

SMILES	JMJD2A Tudor inh	Sfp inh	BAZ2B block	HP1b chromo inh	PLK1 PBD block	G9a block
C=CCOC(=O)Nc1nc(CCNC(=O)OCc2ccccc2)c(C(=O)O)s1	.	.	.	.	-4.8%	.
Oc1c(C(c2ccc(F)cc2)N2CCCC2)sc2nc(-c3ccco3)nn12 (stereo not given)	-27.3%	.	-22.6%	-2.1%	.	12.6µM*
CCCN1CNc2c(c(=O)[nH]c(=S)n2CCc2cc(Cl)ccc2Cl)C1	-10.9%	.	.	42.4%	.	.
CC(C)Oc1ccc(S(=O)(=O)N2CCOCC2)cc1NC(=O)C1=COCCO1	-7.1%	.	-2.8%	14.3%	-3.6%	-45.6%
Nc1[nH]c(C(=O)c2ccccc2)c(-c2ccccc2C(F)(F)F)c1C(=O)c1cccs1	.	.	.	.	-12.6%	.
CS/C(N)=N/N=C/c1cc(C)ccc1O	5.1%[11.4 µM]	-12.9%	-10.7%	5.2%	?	.
Cc1ccc(NC(=O)c2ccco2)cc1C	-21.4%[11.4 µM]	11.2%	?	-6.3%	21.2µM*	4.6%[59 µM]
CC1=C(C(=O)N(C(C)C)C(C)C)CC(CC(=O)NCCN2CCOCC2)C(=O)N1Cc1ccccc1 (stereo not given)	.	.	.	.	-4.7%	.
O=c1c2c(nc3n1CCCCC3)sc1c(O)c(Br)ccc12	-17.9%	-22.3%	-4.4%	-5.0%	-11.3%	1.78µM*
Cc1cc(=O)[nH]c2cc(O)ccc12	-13.1%	9.8%	10.9%	3.1%	-1.1%	-14.4%
O=C(NNS(=O)(=O)c1ccccc1Cl)C1COc2ccccc2O1 (stereo not given)	-13.2%	.	.	32.8%	18.9µM*	.
Nc1nc(CSCc2ccccc2)nc(N2CCOCC2)n1	?	28.2µM*	?	19.3%	-20.7%	-20.1%[59 µM]
O=C(N/N=C\c1ccc(Cl)s1)c1ccc(Cn2cccn2)o1	50.1µM*	-1.0%	7.9%	-10.2%	26.7µM*	9.5%[59 µM]
O=C(CSc1nc(SCC(=O)NCc2ccccc2)n(-c2ccccc2)n1)NCc1ccccc1	-12.8%	-6.8%	2.9%	27.8%	-10.3%	25.1µM*
Cc1ccc(CN2C(=O)C(C)Nc3ncnc(N4CCN(c5ccccn5)CC4)c32)cc1 (stereo not given)	79.4µM*	.	?	9.5%	5.1%	-3.5%[2.33 µM]
O=C(NCc1ccccc1)c1nc(S(=O)(=O)Cc2ccccc2)ncc1Cl	-28.0%	?	-14.7%	11.8%	?	-3.1%[0.501 µM]
O=C(CSc1nc2ccccc2[nH]1)NC1CCCC1	-22.4%	12.7%	79.4µM*	-8.7%	-11.3%	50.1µM*
COc1cc(Br)c(C2C(C#N)=C(N)Oc3n[nH]c(-c4cccnc4)c32)cc1OC (stereo not given)	-17.3%	-3.3%	-22.9%	4.3%	-13.1%	?
COc1cc(-c2nc(-c3ccccc3)c(-c3cccs3)[nH]2)cc(OC)c1OC	-17.9%	8.2%	0.7%	20.6%	4.4%	23.6%[12.7 µM]
CC1CCCC(C)N1/N=C/c1cccc(Br)c1 (stereo not given)	-18.3%	8.1%	?	-11.9%	0.5%	8.3%
CCNC(=S)Nc1ccc2c(c1)c(=O)n(C)n2Cc1cccc(C(F)(F)F)c1	.	.	.	.	26.7µM*	.
O=C(Oc1cccc2ccccc12)c1ccco1	16.4%	-7.0%	5.4%	58.4%	-6.6%	?
COc1cccc(/C=C/C(=O)OCC(=O)NCCC2=CCCCC2)c1	8.91µM*	13.4%	-28.5%	21.0%	8.44µM*	-1.9%
c1ccc(CC2CCN(Cc3ccccn3)CC2)cc1	7.94µM*	2.7%	50.1µM*	?	2.2%	.
Cc1ccc(NC(=O)CN2C(=O)N/C(=C/c3ccc(N4CCOCC4)cc3)C2=O)cc1	-18.5%	12.0%	6.3%	6.9%	2.7%	29.8%[59 µM]
SMILES	JMJD2A Tudor inh	Sfp inh	BAZ2B block	HP1b chromo inh	PLK1 PBD block	G9a block
COCCn1nnnc1CN(Cc1ccco1)Cc1cc2cc3c(cc2[nH]c1=O)OCO3	-8.6%	-5.3%	-4.9%	47.2%	-2.5%	-0.7%[12.7 µM]
C=C1C(=O)[C@@]23[C@H](O)C[C@@H]4C(C)(C)CC[C@H](O)[C@@]4(C)[C@@H]2CC[C@@H]1[C@H]3O	-1.4%	-5.3%	2.2%	53.8%	-14.3%	-8.2%
Cc1cc(N=Cc2c(O)ccc3ccccc23)no1	28.2µM*	-13.0%	6.3%	-10.0%	5.32µM*	1.12µM*
COc1cccc(/C=N/NC(=O)c2oc3nc(-c4ccccc4)cc(-c4ccco4)c3c2N)c1	-9.7%	-12.8%	-19.6%	36.9%	3.4%	31.6µM*
Cc1nc2c(Cl)cccc2[nH]1	13.2%	17.7%	6.7%	18.1%	-5.1%	56.2µM*
CC1=NN(c2ccccc2)C(=O)/C1=C/c1cccc(C)c1	-31.0%	-6.1%	?	-0.6%[57 µM]	2.12µM*	50.1µM*
COC(=O)c1ccc(/C=N/Nc2nc(-c3ccccc3)cs2)cc1	-16.8%	-13.3%	-1.7%	25.7%	-8.3%	?
COc1ccc(/C=C2\SC(=S)N(N3CCOCC3)C2=O)c(OC)c1	?	-12.9%	23.9%	?	-1.3%	45.8%[59 µM]
Cc1ccc(-c2c(C(=O)N/N=C/C3CCCCC3)nnn2-c2nonc2N)cc1	-3.0%	14.9%	79.4µM*	56.4%	3.3%	0.6%
Cc1oc2ccc(O)c(CN3CCN(C)CC3)c2c1C(=O)Nc1cccc(Cl)c1C	-31.2%	.	-2.4%	-9.1%	.	-4.7%[59 µM]
Cc1ccc(F)cc1C(=O)N1CCCC(c2cc(C(=O)NCc3ccc(F)cc3)no2)C1 (stereo not given)	.	.	.	.	-3.9%	.
CCC(=O)NC(C)c1cc(Cl)c2ccccc2c1O (stereo not given)	0.7%	.	-2.2%	40.8%	.	9.2%[0.501 µM]
COc1ccccc1CCNC(=O)CSc1nc(-c2ccco2)cc(C(F)(F)F)n1	15.2%	-13.5%	13.2%	50.6%	-4.2%	-14.7%
O=C(Cn1c(=O)n2nc(-c3ccccc3)nc2c2ccccc21)Nc1ccccc1C(F)(F)F	-16.2%	.	-0.5%	26.9%	.	?
CCN(CC)S(=O)(=O)c1ccc(C(=O)NC2=C(C(=O)OC)SCC2)cc1	39.8µM*	-3.2%	?	-14.6%	-0.3%	21.7%[12.7 µM]
COC(=O)c1ccc(NC(=O)CN2C(=O)CSC2=O)cc1	-8.3%	-7.9%	23.0%	4.7%	-10.2%	0.1%[12.7 µM]
COc1cc(OC)cc(-c2sc3ccc(OC)cc3c2-c2ccc(OCCN3CCCCC3)cc2)c1	20µM*	.	.	-32.5%	-13.9%	.
O=C1CS/C(=N\N=C\c2ccco2)N1c1ccccc1	?	-6.0%	50.1µM*	2.2%	-29.6%	?
Cc1ccc(OCCCN(C)C)c(Br)c1	3.16µM*	1.0%	79.4µM*	?	0.8%	?
O=C(c1cccnc1)N1CCN(C(=O)c2cccc(Cl)c2)CC1	-2.8%	6.7%	2.9%	64.9%	-11.5%	.
